Assay outcomes: PubChem, ICCB-Longwood Screening Facility, Harvard Medical School
The full list was thinned out, with hits kept by preference.
VACV E9 pol inh – blocks vaccinia virus processive DNA synthesis | in vitro processive DNA synthesis, absorbance read-out; hits give low values | 46,000 compounds, 0.94% hits | normalized absorbance, % (test concentration not listed); in the data active means normalized absorbance mostly below about 85%, no sharp cut-off; inactive means mostly above about 86%
* = called active by the depositor; ! = repeats disagree.

SMILES	VACV E9 pol inh
CCOC(=O)c1ccc(N2N=C(C(F)(F)F)/C(=C/C=C/c3ccco3)C2=O)cc1	100
COc1ccc(-c2nc3ccccc3n2C(=O)c2ccccc2C(=O)O)cc1	98
Cc1cc2ccccc2c(N=Cc2cc(Br)cc(Br)c2O)c1C#N	81
Cc1ccc2[nH]c(-c3ccccc3)c(CN3CCCC3)c(=O)c2c1	100
Cc1ccc2[nH]c(=O)c(CN3CCOCC3)c(-c3ccccc3)c2c1	67*
COc1ccc2nc(/N=C(\N)NC(=O)N3c4ccccc4Sc4ccccc43)nc(C)c2c1	100
COc1ccc2c(C)cc3nncn3c2c1	78*
Cc1ccc(C(=O)Nc2nnc(SCc3ccccc3)s2)cc1	100
Nc1cccc(C2=NCCN2)c1	99
Nc1ccc2c(c1)nc(-c1ccccc1)c1cc(N)ccc12	98
CC1(C)CC(=O)c2cc(C#N)c(SCC(=O)N3CCc4ccccc43)nc2C1	98
CCC1Oc2ccc(C)cc2N(CC(=O)NC(C)CCc2ccccc2)C1=O (stereo not given)	92
CN(C)N1C(=O)c2cccc3cccc(c23)C1=O	88
COc1ccccc1NC(=O)NCc1nc(N)n(C(=O)Nc2ccccc2OC)n1	100
O=C(CSc1ccc(-c2ccncc2)nn1)NCC1CCCO1 (stereo not given)	104
O=S(=O)(c1ccc(Br)cc1)N1CCCC(C(F)(F)F)C1 (stereo not given)	100
Cc1ccc(C(=O)N2CCCN(c3ccc(C(F)(F)F)cn3)CC2)cc1C	99
Cc1ccc2c(c1)C(c1ccccc1)CC(C)N2S(=O)(=O)c1cccc(Cl)c1 (stereo not given)	100
O=S(=O)(c1ccc(-c2csc(=Nc3cccc(C(F)(F)F)c3)n2CCO)cc1)N1CCCC1	100
O=S(=O)(CS(=O)(=O)Sc1ccc(Cl)cc1)Sc1ccc(Cl)cc1	95
O=C(CSc1nccn1-c1ccccc1)Nc1ccccc1F	104
N#Cc1ccsc1NC(=O)c1ccc2ncsc2c1	108
O=C(NCc1ccccc1)C1CCN(S(=O)(=O)c2cccs2)CC1	101
Cc1cc(C)nc(/N=C(\N)Nc2ccccc2)n1	41*
COc1ccccc1N=Cc1c(O)n(C)c(=O)c2ccccc12	92
SMILES	VACV E9 pol inh
O=C(NN1C(=O)CSC1=S)c1ccccc1	100
Oc1ccccc1C=Nc1ccc(N2CCOCC2)cc1	102
Cc1ccc(S(=O)(=O)Nc2c(-c3ccccc3)c3cc(C)ccc3[nH]c2=O)cc1	94
CC(C)Nc1cc(Br)c2noc3c2c1C(=O)c1ccccc1-3	100
Clc1ccc2oc(-c3ccccc3)cc(=NCC3CCCO3)c2c1 (stereo not given)	59*
C=C(C)[C@H]1CC=C(C(=O)O)CC1	98
NNC(=O)Cc1cccc2ccccc12	104
CCn1cc(C(=O)O)c(=O)c2cc(F)c(N3CCNCC3)cc21	77*
O=C(O)c1c2ccccc2cc2ccccc12	100
Cc1ccc(N)c(C(O)(C(F)(F)F)C(F)(F)F)c1	102
O/N=C/c1cccs1	124
CCCCn1c(CCNC(=O)c2ccccc2)nc2ccccc21	101
Cc1sc(NC(=O)C(C)Oc2ccc(Cl)cc2Cl)c(C(N)=O)c1C (stereo not given)	99
CC1CCCC(C)N1CC(O)c1ccccc1 (stereo not given)	96
CCOC(=O)c1cc(-c2ccccc2)n(-c2cccc(C(=O)N3CCCC3)c2)c1C	78
O=C(O)c1cc(-c2cccs2)nc2ccc(Br)cc12	34*
O=C(Oc1ccc2c3c(c(=O)oc2c1)CCCC3)c1ccccc1	92
Cc1cc(NC(=O)c2cc(-c3ccc(F)cc3)no2)nn1CC(=O)NCc1ccco1	93
COc1ccc(C(=O)CSc2ncccn2)cc1	103
O=S(=O)(c1cccc(C(F)(F)F)c1)N1CCCCC1	100
CCOC(=O)CCc1c(CC(=O)OCC)c[nH]c1/C=N/O	31*
NCCSC(=S)NC1CCCCCCC1	99
CCN(CC)CCNc1nc(C)cc(C)n1	102
O=c1n(CCCN2CCN(c3cccc(Cl)c3)CC2)nc2ccccn12	15*
N#Cc1ccc(OCC(=O)O)cc1	101
SMILES	VACV E9 pol inh
O=C(Nc1ccccc1C(=O)O)OCC1c2ccccc2-c2ccccc21	41*
O=C1c2cccnc2C(=O)N1Cc1ccc(S(=O)(=O)N2CCc3ccccc32)cc1	103
Cc1nn(-c2ccccc2)c(OC(=O)c2cccs2)c1Sc1ccccc1	101
O=c1c2ccccc2c(C=NCc2cccnc2)c(O)n1-c1ccccc1C(F)(F)F	104
CCOc1ccc(OCC)c(C(=O)C2CCCCC2)c1	100
CN1C(=O)/C(=C/c2cn(CC(=O)O)c3ccccc23)c2ccccc21	73*
COC(=O)c1ccc(N2C(=O)/C(=C\c3cccnc3)SC2=S)cc1	98
COc1ccc(C(=O)CSC2=NCCCCCC2)cc1	65*
Oc1c(Cl)cc(Cl)cc1Sc1cc(Cl)cc(Cl)c1O	60*
CCOC(=O)c1cnc2c(ccc3ccccc32)c1NCCOC(=O)C(C)(C)C	100
c1ccc(-c2nc(N3CCCC3)nc3ccccc23)cc1	99
CC(=O)NC(c1ccc(Cl)cc1)C1CCCCC1=O (stereo not given)	99
Cc1nn2c3c(cnc2c1-c1ccccc1)C(=O)CC(c1ccc(C(C)C)cc1)C3 (stereo not given)	100
CCN(CC)CC(O)Cn1c2ccccc2c2ccccc21 (stereo not given) (tested in a mixture with another compound)	76*
Cc1cc(Nc2ccccc2)nc(Nc2ccccc2)n1	100
CSCCC(C(=O)O)n1c(O)c(/C=C2\C=Nc3ccccc32)sc1=S (stereo not given)	78*
Cc1c(C)n(CC(O)CNC2CCCC2)c2ccccc12 (stereo not given)	97
CC1CC(C)CN(S(=O)(=O)c2ccc(F)c(C(=O)NCc3ccccc3)c2)C1 (stereo not given)	99
O=C(O)c1ccccc1-c1nc2ccccc2s1	99
N#Cc1ccc(CSC2=NCCN2)cc1	71*
CCOc1ccc2nc(NC(=O)C(C)C)sc2c1	115
CCOC(=O)c1ccccc1NC(=O)Cn1c(=O)n(-c2cc(C)cc(C)c2)c(=O)c2sccc21	99
N#CC(C(=O)Nc1cccc(C(F)(F)F)c1)C(=S)Nc1ccccc1Cl (stereo not given)	82
CC(C)OC(=O)CSc1ncnc2scc(-c3ccccc3)c12	103
O=C(O)CCC(=O)Nc1cccc(O)c1	100
COC(=O)[C@@]1(O)CC2OC1(C)n1c3ccccc3c3c4c(c5c6ccccc6n2c5c31)C(=O)NC4 (stereo not given in full)	98
Cc1ccc(OCC(=O)NC(Cc2c[nH]c3ccccc23)C(=O)O)cc1 (stereo not given)	94
CCn1c(NCc2ccccn2)nc2ccccc21	113
O=C(NCC1(c2ccccc2)CCCC1)c1cc2c(=O)[nH]c3ccccc3c2s1	101
CCOc1cccc(=O)c2c(C)n(-c3ccc(OC)cc3)c(C)c12	98
